In PubChem BioAssay (Tox21) one finds Potency data, which are given here for seven compounds.

Test [1] in a line: A CellTox Green Cytotoxicity Assay to monitor cytotoxicity in HepG2 cells - 0 hour (AID 1224882). Also: nearly all actives have a fitted effect of over 35% in size. The procedure, abridged: (§1)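 Continuous culture of HepG2 cells with a membrane-impermeant DNA dye; rising fluorescence marks dead cells. Compound exposure lasted up to 40 h at 37 C, with reads every 8 h from 0 h.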
Test [2] in a line: A CellTox Green Cytotoxicity Assay to monitor cytotoxicity in HepG2 cells - 32 hour (AID 1224883). Also: nearly all actives have a fitted effect of over 50% in size. The procedure, abridged: as §1
A short description of test [3]: A CellTox Green Cytotoxicity Assay to monitor cytotoxicity in HEK293 cells - 8 hour (AID 1224884). Also: nearly all actives have a fitted effect of over 35% in size. The method in brief:
(§2)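 Each value comes from one timepoint of a single continuous run in which HEK293 cells with CellTox Green were exposed to compound for up to 40 h at 37 C, dye fluorescence rising with cell death.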

A short description of test [4]: qHTS RealTime-Glo MT Cell Viability Assay in HepG2 cells - 16 hour (AID 1224885). Also: nearly all actives have a fitted effect of over 50% in size. The method in brief: (§3)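 Tox21 10K library screened in qHTS format on HepG2 cells carrying RealTime-Glo reagents. Compounds were added after a 5 h preincubation, and the luminescent signal from continuous culture was measured repeatedly during 40 h treatment.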
A short description of test [5]: qHTS RealTime-Glo MT Cell Viability Assay in HEK293 cells - 24 hour (AID 1224886). Also: nearly all actives have a fitted effect of over 50% in size. Also: potency is read from the fitted curve at half-maximal effect. The procedure, abridged: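 Luminescence generated by NanoLuc from substrate produced by living HEK293 cells served as the viability signal. Each value reflects the reading at its stated time point during continuous 40 h compound exposure at 37 C.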
Background: In qHTS, concentration-response curves come from the screen itself.

Test [6] can be described thus: qHTS RealTime-Glo MT Cell Viability Assay in HEK293 cells - 8 hour (AID 1224887). Also: nearly all actives have a fitted effect of over 50% in size. Also: potency is read from the fitted curve at half-maximal effect. The procedure, abridged:
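qHTS format; HEK293 cells with NanoLuc/prosubstrate reagent, 37 C/5% CO2 for 5 h pre-dosing; compounds 23 nL in DMSO; luminescence at each time point reflects viable cells.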

Test [7] can be described thus: A CellTox Green Cytotoxicity Assay to monitor cytotoxicity in HEK293 cells - 16 hour (AID 1224888). Also: nearly all actives have a fitted effect of over 35% in size. The procedure, abridged: as §2
Test [8] is described as follows: qHTS RealTime-Glo MT Cell Viability Assay in HepG2 cells - 0 hour (AID 1224889). Also: nearly all actives have a fitted effect of over 50% in size. The method in brief: as §3
Test [9] in a line: A CellTox Green Cytotoxicity Assay to monitor cytotoxicity in HepG2 cells - 8 hour (AID 1224890). Also: nearly all actives have a fitted effect of over 45% in size. The procedure, abridged:
as §1

A short description of test [10]: qHTS assay to identify small molecule antagonists of the estrogen receptor alpha (ER-alpha) signaling pathway using the BG1 cell line in the presence of 0.1 nM 17-beta-estradiol - cell viability counter screen (AID 1259241). Also: nearly all actives have a fitted effect of over 40% in size. The method in brief: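 Cells were plated and left 24 hr, compounds in DMSO were pinned in, 17beta-estradiol was added to 0.1 nM final, and after 22 hr CellTiter-Fluor reagent was added for 30 min before fluorescence was read.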

Test [11] is described as follows: qHTS assay to identify small molecule phospholipidosis (PLD) inducers (AID 1259344; active = well fitted curve in the direction sought with a large enough effect; an effect the other way counts as inactive or inconclusive). The method in brief:
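Fluorescent phospholipid staining (LipidTOX Red) measured by automated microscopy in fixed HepG2 cells after 24 h treatment; nuclei counterstained with Hoechst 33342; amiodarone as reference inducer.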

The nature of test [12]: qHTS assay to identify small molecule HDAC inhibitors (AID 1259364). Also: top concentration of the series differs between compounds; nearly all actives have a fitted effect of over 45% in size. The procedure, abridged:
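Endogenous HDAC class I/II activity was measured in wild-type HCT-116 cells by HDAC-Glo luminescence after 2 h compound treatment.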

Test [13] can be described thus: qHTS assay to identify small molecule HDAC inhibitors - cell viability counter screen (AID 1259365). The method in brief:
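Counter screen in wild-type HCT-116 cells: compounds dissolved in DMSO are pin-transferred onto overnight-plated cells and left 2hr at 37C. ATP-based CellTiter-Glo luminescence then measures viable cells.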

Test [14] in a line: qHTS assay to identify small molecule agonists of the sonic hedgehog signaling (Shh) pathway - cell viability counter screen (AID 1259366). Also: nearly all actives have a fitted effect of over 50% in size. Also: potency is read from the fitted curve at half-maximal effect. The procedure, abridged: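 Cells are plated at 2,000 per well and left 4hr at 37C, 5% CO2 before compound addition. After 23hr of treatment, CellTiter-Fluor reagent is added for 1hr at 37C and fluorescence is measured.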
Test [15] in a line: qHTS assay to identify small molecule antagonists of the sonic hedgehog signaling (Shh) pathway - cell viability counter screen (AID 1259367). Also: nearly all actives have a fitted effect of over 55% in size. Also: potency is read from the fitted curve at half-maximal effect. The method in brief: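 Using CellTiter-Fluor, viability of Gli1-Luc reporter 3T3 cells is read by fluorescence in the wells used for the Shh luciferase assay. Treatment lasts 23 hr with conditioned medium, then reagent 1 hr at 37C.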

Test [16] is described as follows: qHTS assay to identify small molecule agonists of the sonic hedgehog signaling (Shh) pathway (AID 1259368; calls by dose curve;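 also: NIH/3T3-derived 3T3Gli1-Luc cells carrying a stable Gli1-driven firefly luciferase reporter; series mostly up to about 92 µM; nearly all actives have a fitted effect of over 15% in size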). The method in brief: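 Luminescent signal was taken as a measure of Gli1-controlled luciferase expression in stably transfected NIH/3T3-derived cells that had been treated for 24 hr with compounds delivered in DMSO.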
The nature of test [17]: qHTS assay to identify small molecule antagonists of the sonic hedgehog signaling (Shh) pathway (AID 1259369; calls by dose curve; also: nearly all actives have a fitted effect of over 45% in size; also: potency is read from the fitted curve at half-maximal effect). The method in brief: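 Screening used 3T3Gli1-Luc cells at 2,000 per well, compounds delivered in DMSO, and conditioned medium as agonist stimulus; plates incubated 24hr at 37 C and 5% CO2 before a 30min luciferase step.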
Test [18] is described as follows: qHTS assay to identify small molecule antagonists of the androgen receptor (AR) signaling pathway using the MDA cell line in the presence of 0.5 nM R1881 - cell viability counter screen (AID 1259242). Also: nearly all actives have a fitted effect of over 45% in size. The procedure, abridged:
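Fluorescence from CellTiter-Fluor, which reports protease activity of live cells, was read 30 min after reagent addition to MDA-kb2 cells that had been incubated 16 hr with compound and 0.5 nM R1881.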

Test [19] addresses Estrogen receptor (Homo sapiens) (UniProt P03372). The test can be described thus: qHTS assay to identify small molecule antagonists of the estrogen receptor alpha (ER-alpha) signaling pathway using the BG1 cell line in the presence of 0.1 nM 17-beta-estradiol (AID 1259244). Also: nearly all actives have a fitted effect of over 50% in size. Also: potency is read from the fitted curve at half-maximal effect. The procedure, abridged: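 Quantitative high-throughput screen in VM7Luc4E2 cells: compound plus 0.1 nM E2 (final), 22 h, 37C, 5% CO2; ONE-Glo added, 30 min room temperature, luminescence measured.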

Test [20] concerns the target Androgen receptor (Homo sapiens) (UniProt P10275). The test can be described thus: qHTS assay to identify small molecule antagonists of the androgen receptor (AR) signaling pathway using the MDA cell line in the presence of 0.5 nM R1881 (AID 1259243). The method in brief: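 Inhibition of R1881 (0.5 nM final) induced reporter signal was measured in human MDA-kb2 cells; note the MMTV promoter also responds to GR. Exposure lasted 16 hr at 37C.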

SMILES strings stand for the structures. Values joined by “and” are separate entries in the source; they are usually repeats but may differ in a detail not shown here. Equal entries are not always repeated. Records with an inconclusive call do not appear. A structure can be active in one record and inactive in another. Active and inactive are the calls of the source. Unless noted, calls follow the shape of the dose curve; as a rule, active = well fitted curve in the direction sought with a large enough effect in the repeat runs; inconclusive = weak or mixed curves; inactive = no such curve, though single readings can be large; an effect the other way counts as inactive or inconclusive.

Estrogen receptor (Homo sapiens), sequence (P03372 whole entry, looked up): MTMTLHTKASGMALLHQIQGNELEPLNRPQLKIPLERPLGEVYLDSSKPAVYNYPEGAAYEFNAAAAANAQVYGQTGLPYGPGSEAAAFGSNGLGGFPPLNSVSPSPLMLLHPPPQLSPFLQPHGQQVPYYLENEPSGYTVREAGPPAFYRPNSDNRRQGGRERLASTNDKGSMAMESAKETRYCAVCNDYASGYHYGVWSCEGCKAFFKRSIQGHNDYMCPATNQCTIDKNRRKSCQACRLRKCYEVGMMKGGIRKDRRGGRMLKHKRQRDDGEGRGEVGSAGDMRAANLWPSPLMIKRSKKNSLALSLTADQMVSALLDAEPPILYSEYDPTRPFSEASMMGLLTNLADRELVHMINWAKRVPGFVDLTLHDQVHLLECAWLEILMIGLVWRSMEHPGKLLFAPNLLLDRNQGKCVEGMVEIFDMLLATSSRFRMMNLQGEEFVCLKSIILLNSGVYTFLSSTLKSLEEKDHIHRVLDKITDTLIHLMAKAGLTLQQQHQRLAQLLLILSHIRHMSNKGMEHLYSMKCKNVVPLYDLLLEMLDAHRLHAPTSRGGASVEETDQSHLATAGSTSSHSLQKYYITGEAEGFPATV
Androgen receptor (Homo sapiens), sequence (P10275 whole entry, looked up): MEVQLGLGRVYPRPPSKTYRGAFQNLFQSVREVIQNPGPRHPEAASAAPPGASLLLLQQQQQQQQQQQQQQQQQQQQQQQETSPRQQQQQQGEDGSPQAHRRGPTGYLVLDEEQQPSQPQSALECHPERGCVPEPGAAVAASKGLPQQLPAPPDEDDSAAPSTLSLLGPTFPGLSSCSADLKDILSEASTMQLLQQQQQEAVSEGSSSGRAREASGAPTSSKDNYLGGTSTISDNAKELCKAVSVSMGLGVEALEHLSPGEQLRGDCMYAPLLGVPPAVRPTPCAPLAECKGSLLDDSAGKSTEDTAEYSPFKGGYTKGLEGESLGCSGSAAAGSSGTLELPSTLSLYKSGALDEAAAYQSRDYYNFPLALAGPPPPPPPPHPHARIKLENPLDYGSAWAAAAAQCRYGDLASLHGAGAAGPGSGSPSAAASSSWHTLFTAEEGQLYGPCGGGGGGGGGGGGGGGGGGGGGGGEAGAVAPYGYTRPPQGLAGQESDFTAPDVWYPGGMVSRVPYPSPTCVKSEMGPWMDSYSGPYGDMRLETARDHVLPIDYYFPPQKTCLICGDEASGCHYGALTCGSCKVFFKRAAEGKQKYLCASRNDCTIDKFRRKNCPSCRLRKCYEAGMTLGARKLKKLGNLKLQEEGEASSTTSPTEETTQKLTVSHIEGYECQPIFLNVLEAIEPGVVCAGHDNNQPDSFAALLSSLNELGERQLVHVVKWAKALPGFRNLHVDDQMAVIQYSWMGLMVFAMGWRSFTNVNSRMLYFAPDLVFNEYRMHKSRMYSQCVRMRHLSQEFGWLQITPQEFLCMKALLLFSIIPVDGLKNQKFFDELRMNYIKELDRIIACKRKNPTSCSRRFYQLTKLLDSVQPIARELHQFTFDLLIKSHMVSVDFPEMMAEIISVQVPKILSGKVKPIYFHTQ

As for `O=C(O)c1cn(-c2ccc(F)cc2)c2cc(N3CCNCC3)c(F)cc2c1=O`, the Potency result in test [1], in test [2], in test [3], in test [4], in test [5] and in test [6] was “inactive” in each case. The Potency result in [7], in test [8], in [9], in test [10], in test [11] and in test [12] was “inactive” throughout. Besides, the Potency entry in test [13], in test [14], in test [15], in test [16] and in [17] was “inactive” each time.

Regarding `O`, the Potency entry in [1], in [2], in test [3], in [4], in [5] and in [6] was “inactive” in each case. The Potency entry in test [7], in [8], in test [9], in test [10], in test [18] and in test [13] was “inactive” in each case. The Potency entry in test [14], in [15] and in [16] was “inactive” each time.

In the case of `Nc1nc2ccccc2[nH]1`, the Potency result in test [1], in test [2], in test [3], in [4], in test [5] and in test [6] was “inactive” throughout. Also, the Potency result in test [7], in test [8], in [9], in test [10], in test [19] and in test [13] was “inactive” in each case. Besides, the Potency entry in test [14], in test [15] and in test [17] was “inactive” throughout.

For the compound `CCOC(=O)C(C)C(C)=O` (stereo not drawn), the Potency result in [1], in [2], in test [3], in [4], in test [5] and in [6] was “inactive” each time. The Potency result in test [7], in [8], in test [9], in [10], in [18] and in test [14] was “inactive” throughout. The Potency result in [15], in [16] and in test [17] was “inactive” throughout.

Consider `O=C(Cl)c1cccc(C(=O)Cl)c1`, for which the Potency entry in [1], in [2], in test [3], in [4], in [5] and in test [6] was “inactive” throughout. The Potency result in [7], in test [8], in test [9], in [10], in test [12] and in test [13] was “inactive” throughout. Further, the Potency entry in test [14], in test [15], in test [16] and in test [17] was “inactive” in each case.

In the case of `C=C(C)C1CC=C(C)C(OC(C)=O)C1` (stereo not drawn), the Potency entry in [1], in test [2], in [3], in test [4], in test [5] and in test [6] was “inactive” in each case. Besides, the Potency result in test [7], in [8], in [9], in [10], in test [19] and in test [12] was “inactive” in each case. Moreover, the Potency result in test [13], in test [14], in test [15], in [16] and in [17] was “inactive” each time.

As to `Oc1ccc(Cl)cc1Cc1cc(Cl)ccc1O`, the Potency entry in [1], in [2], in test [3], in test [4], in test [7] and in test [8] was “inactive” in each case. For the same compound, the Potency entry in test [9], in test [10], in test [11], in test [13] and in test [16] was “inactive” throughout. Besides, the Potency was 22.3 µM (active) and 43.6 µM (active) in test [5]; 25 µM (active) and inactive in test [6]; 13.9 µM (active) and 27.3 µM (active) and 23.7 µM (active) in test [20]; 44.1 µM (active) and 68.6 µM (active) in test [19]; 62.3 µM (active) and inactive in test [14]; 55.5 µM (active) and 43.3 µM (active) and inactive in test [15]. For the same compound, the Potency in test [17] is 15.6 µM (active) and 21.7 µM (active).
